Assay results as given in the supplement of paper PMC3334620.
Over roughly 33,000 sequences, “E-score (-0.5 to 0.5)” has its median near -0.056; the highest 2% begin near 0.38. Shown is part of a subset that was picked to be rich in the highest values.

biological target: Stb4 (UniProt P50104); experiment: PBM E-score (8-mer binding enrichment) (E-score (-0.5 to 0.5)); higher = stronger / more preferred TF binding; settings: protein concentration: 200 nM; construct: GST-DNA-binding domain
How it was run: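 GST-tagged yeast TFs (full-length or DNA-binding domain) were made by PURExpress in vitro transcription/translation and applied at about 100-200 nM to universal all-10-mer Agilent arrays. The arrays were made double-stranded by primer extension, on fresh or once-stripped slides. Bound protein was detected with fluorescent anti-GST, and scans were normalised with masliner. Each ungapped eight-base word, pooled with its reverse complement, received an E-score (modified Wilcoxon-Mann-Whitney statistic) from the Universal PBM Analysis Suite.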

Chain of UniProt P50104 (P50104 whole entry, the tested form may be a part): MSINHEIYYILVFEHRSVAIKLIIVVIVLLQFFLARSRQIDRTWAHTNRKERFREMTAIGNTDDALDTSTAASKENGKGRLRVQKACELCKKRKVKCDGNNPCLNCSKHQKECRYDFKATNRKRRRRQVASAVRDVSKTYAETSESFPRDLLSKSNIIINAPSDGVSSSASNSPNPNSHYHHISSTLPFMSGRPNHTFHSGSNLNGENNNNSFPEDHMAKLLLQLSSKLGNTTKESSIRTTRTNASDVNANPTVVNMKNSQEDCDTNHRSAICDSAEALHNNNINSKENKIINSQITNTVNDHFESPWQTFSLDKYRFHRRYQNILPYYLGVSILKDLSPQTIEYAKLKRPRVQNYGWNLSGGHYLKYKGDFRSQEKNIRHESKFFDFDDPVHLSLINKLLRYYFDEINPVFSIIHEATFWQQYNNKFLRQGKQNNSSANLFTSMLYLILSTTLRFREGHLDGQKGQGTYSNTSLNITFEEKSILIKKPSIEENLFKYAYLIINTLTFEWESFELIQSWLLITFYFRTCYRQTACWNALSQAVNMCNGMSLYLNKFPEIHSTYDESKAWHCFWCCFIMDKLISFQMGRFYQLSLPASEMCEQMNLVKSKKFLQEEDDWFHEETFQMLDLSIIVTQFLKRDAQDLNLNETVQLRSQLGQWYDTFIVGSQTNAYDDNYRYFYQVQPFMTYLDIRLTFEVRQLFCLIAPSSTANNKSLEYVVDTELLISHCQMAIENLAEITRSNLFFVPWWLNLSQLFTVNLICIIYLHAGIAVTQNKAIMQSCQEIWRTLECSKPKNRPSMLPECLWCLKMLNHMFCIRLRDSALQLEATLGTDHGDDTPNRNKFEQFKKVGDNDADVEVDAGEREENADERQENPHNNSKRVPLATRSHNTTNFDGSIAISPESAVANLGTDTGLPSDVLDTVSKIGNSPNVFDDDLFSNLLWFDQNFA

First: CAGGCGAG
Second: ACTGCATA
The “PBM E-score” value of the first is lower: -0.294 for the first, -0.135 for the second.

First: AGTATCTC
Second: TCTAGCAA
The “PBM E-score” value of the first is higher: -0.0258 for the first, -0.0809 for the second.

Compared with AATCCGGG, CATCCAGG is lower in “PBM E-score” value: 0.306 for the first, -0.178 for the second.

First: CCTCCGGA
Second: CATCCGTA
The “PBM E-score” value of the first is lower: 0.307 for the first, 0.329 for the second.

Compared with AGTCCGGC, CATCCGGG is higher in “PBM E-score” value: 0.0945 for the first, 0.397 for the second.

Compared with CATCCGGC, CATCCGGA is higher in “PBM E-score” value: 0.397 for the first, 0.406 for the second.

First: CGTCCGGC
Second: AAAGCCCT
The “PBM E-score” value of the first is higher: 0.253 for the first, -0.106 for the second.

Compared with CGAAAACA, CGTGTTTA is lower in “PBM E-score” value: 0.123 for the first, -0.00808 for the second.

Going from AGCTGTGC to AATATCTA, the “PBM E-score” value rises from -0.148 to -0.0944.

First: CCGCTATA
Second: AGTTCTCG
The “PBM E-score” value of the first is higher: 0.0382 for the first, 0.0181 for the second.

Going from ATCTTAAG to CCGCTGAC, the “PBM E-score” value rises from -0.187 to 0.0389.

Going from CCACCGCG to ACACGAAG, the “PBM E-score” value rises from -0.00158 to 0.00748.

First: GCCCGAAC
Second: TCACGAAA
The “PBM E-score” value of the first is higher: 0.262 for the first, -0.0978 for the second.

Going from AACCGAAT to CCCCGAAG, the “PBM E-score” value rises from 0.325 to 0.354.

Going from ACCCGAAC to ACCCCGAT, the “PBM E-score” value falls from 0.463 to 0.266.

Compared with ACCCGAAG, CCCCGAAC is lower in “PBM E-score” value: 0.424 for the first, 0.338 for the second.

Going from TCCCGACA to TCCCGAAA, the “PBM E-score” value rises from 0.355 to 0.432.

First: ACCCGAAT
Second: GGGGTTAA
The “PBM E-score” value of the first is higher: 0.425 for the first, 0.0779 for the second.

Compared with GCTTTCAA, CGAGAGTC is higher in “PBM E-score” value: -0.0547 for the first, 0.0872 for the second.

Compared with ATGCCTTC, CTTTTCAC is lower in “PBM E-score” value: -0.0568 for the first, -0.191 for the second.

Going from ATGCCCAG to CGGACAGA, the “PBM E-score” value rises from 0.0828 to 0.129.

First: CACGCTTC
Second: GCCCGAAA
The “PBM E-score” value of the first is lower: 0.0187 for the first, 0.276 for the second.

Compared with CCCCGAAA, ACCCGAAA is higher in “PBM E-score” value: 0.34 for the first, 0.435 for the second.

First: AAGTGCAG
Second: AACTTAGT
The “PBM E-score” value of the first is lower: -0.212 for the first, 0.0161 for the second.

Compared with CATCCCGA, GATCCCGA is higher in “PBM E-score” value: 0.401 for the first, 0.417 for the second.

First: TATCCCCA
Second: CATCCCGG
The “PBM E-score” value of the first is lower: -0.185 for the first, 0.342 for the second.

Compared with AATCCCGT, GATCCCAA is lower in “PBM E-score” value: 0.303 for the first, -0.0342 for the second.

Compared with AATCCCGA, TATCCCAA is lower in “PBM E-score” value: 0.431 for the first, 0.0571 for the second.

Going from CATCCCGC to AATCCCGC, the “PBM E-score” value rises from 0.122 to 0.225.

Compared with GATCCCGC, TATCCCGA is higher in “PBM E-score” value: 0.225 for the first, 0.398 for the second.

Compared with CGAGTAAA, ATTGTAGA is lower in “PBM E-score” value: 0.143 for the first, -0.132 for the second.

Compared with AGTTTGGG, AGCTAAAA is higher in “PBM E-score” value: -0.172 for the first, -0.0535 for the second.

First: CCAGTTGC
Second: CAATAGGC
The “PBM E-score” value of the first is higher: -0.0304 for the first, -0.0832 for the second.

First: TCAGATAA
Second: AATCCTTA
The “PBM E-score” value of the first is lower: -0.0704 for the first, -0.0563 for the second.

Compared with ACCGGACG, GCCGGATA is higher in “PBM E-score” value: 0.146 for the first, 0.409 for the second.

Compared with GCCGGAGA, CGGGGATC is higher in “PBM E-score” value: 0.192 for the first, 0.279 for the second.

Going from CCCGGAGA to CCCGGACA, the “PBM E-score” value falls from 0.318 to 0.264.

Going from CCCGGATA to ACCGGAGG, the “PBM E-score” value falls from 0.429 to 0.228.

Going from GCCGGACA to ACCGGATG, the “PBM E-score” value rises from 0.154 to 0.385.

Compared with CCGGGATA, CCGGGATC is higher in “PBM E-score” value: 0.292 for the first, 0.384 for the second.

First: AAGGGGTC
Second: GACGTACC
The “PBM E-score” value of the first is lower: -0.176 for the first, -0.0237 for the second.

First: CAAAGCAA
Second: ATCGAGAA
The “PBM E-score” value of the first is higher: -0.0355 for the first, -0.157 for the second.

First: GATTTTAC
Second: GGACGGCC
The “PBM E-score” value of the first is higher: 0.0329 for the first, -0.028 for the second.

Compared with ATGCCAAG, GCAAAAAA is higher in “PBM E-score” value: -0.177 for the first, 0.137 for the second.

Compared with CCGCAGTC, TGATTGCA is lower in “PBM E-score” value: 0.112 for the first, -0.0923 for the second.

First: ACCGGATA
Second: ACCGGACA
The “PBM E-score” value of the first is higher: 0.388 for the first, 0.128 for the second.

First: CCCGGATC
Second: ACCGGAGA
The “PBM E-score” value of the first is higher: 0.385 for the first, 0.187 for the second.

Compared with ACCGGATC, CCCGGAGC is lower in “PBM E-score” value: 0.353 for the first, 0.32 for the second.

Going from CAAAATGC to CTGAACCA, the “PBM E-score” value falls from -0.121 to -0.197.

First: ACGCCGTA
Second: ATCAACAC
The “PBM E-score” value of the first is lower: -0.208 for the first, -0.101 for the second.

First: CCGAAATA
Second: GCGAAATA
The “PBM E-score” value of the first is higher: 0.401 for the first, 0.0947 for the second.

Going from CTGAAATC to ACGAAATA, the “PBM E-score” value falls from -0.0865 to -0.111.

Going from CCGAAATC to ACGAAATC, the “PBM E-score” value falls from 0.405 to -0.0845.

Compared with CGGTAACA, ACACTGCG is lower in “PBM E-score” value: 0.238 for the first, 0.00398 for the second.

Compared with AGGTTGGC, GTATTATA is higher in “PBM E-score” value: -0.205 for the first, 0.0782 for the second.

First: TATTCCCA
Second: GATTCCCA
The “PBM E-score” value of the first is higher: 0.0571 for the first, -0.109 for the second.

First: GATTCCGA
Second: AATTCCGG
The “PBM E-score” value of the first is higher: 0.444 for the first, 0.358 for the second.

First: CATTCCGG
Second: AATTCCGA
The “PBM E-score” value of the first is lower: 0.358 for the first, 0.46 for the second.

Compared with TATTCCAA, GATTCCGC is higher in “PBM E-score” value: -0.113 for the first, 0.222 for the second.

Compared with CATTCCGA, TATTCCGA is higher in “PBM E-score” value: 0.449 for the first, 0.462 for the second.

Going from AATTCCGC to CATTCCGC, the “PBM E-score” value falls from 0.246 to 0.175.

Compared with CCACCCGC, TATCAAGA is lower in “PBM E-score” value: 0.194 for the first, -0.216 for the second.

Compared with CAGCCTGG, CCCAGTGC is higher in “PBM E-score” value: -0.203 for the first, -0.0453 for the second.

Compared with ATGTCGGC, GTGTCGGA is higher in “PBM E-score” value: 0.138 for the first, 0.395 for the second.

Going from CTGTCGGA to GTGTCGTA, the “PBM E-score” value falls from 0.353 to -0.0741.

First: GTGTCGCA
Second: ATGTCGGA
The “PBM E-score” value of the first is lower: -0.0287 for the first, 0.389 for the second.

Compared with ATTAGTAA, AGTGATAG is lower in “PBM E-score” value: 0.076 for the first, -0.33 for the second.

Going from AGCACAGA to GCCAATAA, the “PBM E-score” value rises from -0.121 to 0.0672.

Compared with CACATCCA, AACATCCG is higher in “PBM E-score” value: -0.0807 for the first, 0.45 for the second.

First: CACATCCC
Second: ATCATCCC
The “PBM E-score” value of the first is higher: 0.187 for the first, 0.052 for the second.

First: ATCATCCA
Second: ACCATCCT
The “PBM E-score” value of the first is higher: -0.121 for the first, -0.249 for the second.

First: ACCATCCC
Second: CACATCCG
The “PBM E-score” value of the first is lower: 0.0842 for the first, 0.425 for the second.

Compared with ACCATCCG, AACATCCC is lower in “PBM E-score” value: 0.406 for the first, 0.232 for the second.

First: AACATCCT
Second: ATCATCCG
The “PBM E-score” value of the first is lower: -0.0622 for the first, 0.414 for the second.

Going from AATCAATA to CGATTAAG, the “PBM E-score” value falls from -0.0212 to -0.128.

Compared with AAAAGGGC, CAATTCTA is lower in “PBM E-score” value: -0.141 for the first, -0.196 for the second.

First: AATTCTTA
Second: CTGGAGCA
The “PBM E-score” value of the first is higher: -0.0318 for the first, -0.262 for the second.

Going from ATCCTAGG to GCTCCAAC, the “PBM E-score” value falls from -0.0251 to -0.111.

First: CACTGGCA
Second: GCTTGAGA
The “PBM E-score” value of the first is higher: -0.23 for the first, -0.312 for the second.

Compared with CCGAGATA, ACGAGATC is lower in “PBM E-score” value: 0.405 for the first, -0.0355 for the second.

Going from ACGAGATA to GCGAGATA, the “PBM E-score” value rises from -0.184 to 0.026.

First: CTGAGATC
Second: CCGAGATC
The “PBM E-score” value of the first is lower: -0.0537 for the first, 0.435 for the second.

Compared with AAGCAGCT, CCAGACTA is lower in “PBM E-score” value: -0.0723 for the first, -0.229 for the second.

Going from CTGAGGGA to CATTTCCG, the “PBM E-score” value rises from -0.284 to 0.421.

First: CATTTCCC
Second: ATTTTCCC
The “PBM E-score” value of the first is higher: 0.18 for the first, 0.0682 for the second.

Going from ATTTTCCA to AGTTTCCA, the “PBM E-score” value falls from -0.0573 to -0.103.
